Columns and labels:
Assay in all cases: log2 ratio of Biotin-Ahx-Ub-VS probe labelling (fragment/DMSO); higher = less target engagement (more negative = stronger competition), active = hit call of the paper (q ≤ 0.05, log2 ratio ≤ -1)
Settings in all cases: compound concentration: 200 uM; treatment time: 3 h
USP16 = USP16 (UniProt Q9Y5T5)
How it was run: (§1)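 Labelled DUBs were enriched with NeutrAvidin, digested with LysC and trypsin, and run by diaPASEF LC-MS/MS. The labelling used Biotin-Ahx-Ub-VS at 0.5 µM final for 1 h on HEK293T lysate (495 µg per sample) previously treated in triplicate with fragment at 200 µM or vehicle for 3 h. Values are average log2 fragment/vehicle ratios by unpaired t-test on global-median-normalised Spectronaut quantities of proteins with ≥2 unique peptides.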

USP19 = molecular target: T1, USP19 (UniProt O94966)
T1 sequence (whole entry): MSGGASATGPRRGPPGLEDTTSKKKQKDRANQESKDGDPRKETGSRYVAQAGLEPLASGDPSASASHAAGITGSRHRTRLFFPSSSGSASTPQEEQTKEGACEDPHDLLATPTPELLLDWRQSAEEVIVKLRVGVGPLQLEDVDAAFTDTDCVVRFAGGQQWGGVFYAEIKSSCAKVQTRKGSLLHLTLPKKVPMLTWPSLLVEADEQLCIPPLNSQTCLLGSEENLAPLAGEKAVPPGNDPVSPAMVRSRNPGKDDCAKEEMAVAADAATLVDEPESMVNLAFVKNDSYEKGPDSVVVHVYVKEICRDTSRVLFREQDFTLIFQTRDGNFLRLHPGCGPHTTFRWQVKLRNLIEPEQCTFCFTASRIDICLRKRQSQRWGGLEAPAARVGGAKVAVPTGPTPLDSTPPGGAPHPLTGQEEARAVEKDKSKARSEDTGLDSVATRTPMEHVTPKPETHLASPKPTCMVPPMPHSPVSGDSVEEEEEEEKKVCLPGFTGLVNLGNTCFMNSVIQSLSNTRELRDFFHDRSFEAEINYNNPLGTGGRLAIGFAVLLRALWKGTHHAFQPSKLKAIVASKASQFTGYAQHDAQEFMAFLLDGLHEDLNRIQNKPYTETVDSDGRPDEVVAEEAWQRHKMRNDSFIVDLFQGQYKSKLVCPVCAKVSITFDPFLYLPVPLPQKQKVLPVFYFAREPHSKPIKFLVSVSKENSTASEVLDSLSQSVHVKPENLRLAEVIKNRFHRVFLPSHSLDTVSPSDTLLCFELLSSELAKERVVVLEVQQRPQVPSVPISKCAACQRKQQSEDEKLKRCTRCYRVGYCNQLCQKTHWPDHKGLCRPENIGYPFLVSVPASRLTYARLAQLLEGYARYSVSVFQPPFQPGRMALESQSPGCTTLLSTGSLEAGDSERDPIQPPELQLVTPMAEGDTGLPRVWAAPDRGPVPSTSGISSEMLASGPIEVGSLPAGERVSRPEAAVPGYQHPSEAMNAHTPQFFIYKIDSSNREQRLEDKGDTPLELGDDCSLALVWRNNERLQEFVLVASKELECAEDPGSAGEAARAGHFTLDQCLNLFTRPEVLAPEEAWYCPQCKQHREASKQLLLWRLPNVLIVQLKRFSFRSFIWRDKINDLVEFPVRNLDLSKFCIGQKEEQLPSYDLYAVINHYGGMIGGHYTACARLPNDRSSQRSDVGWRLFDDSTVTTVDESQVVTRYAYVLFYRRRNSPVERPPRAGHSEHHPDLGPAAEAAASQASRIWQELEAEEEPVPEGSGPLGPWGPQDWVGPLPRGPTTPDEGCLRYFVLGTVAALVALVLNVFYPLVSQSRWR
How it was run: as §1

USP24 = USP24 (UniProt Q9UPU5)
How it was run: as §1

USP25 = molecular target: T2, USP25 (UniProt Q9UHP3)
T2 sequence (whole entry): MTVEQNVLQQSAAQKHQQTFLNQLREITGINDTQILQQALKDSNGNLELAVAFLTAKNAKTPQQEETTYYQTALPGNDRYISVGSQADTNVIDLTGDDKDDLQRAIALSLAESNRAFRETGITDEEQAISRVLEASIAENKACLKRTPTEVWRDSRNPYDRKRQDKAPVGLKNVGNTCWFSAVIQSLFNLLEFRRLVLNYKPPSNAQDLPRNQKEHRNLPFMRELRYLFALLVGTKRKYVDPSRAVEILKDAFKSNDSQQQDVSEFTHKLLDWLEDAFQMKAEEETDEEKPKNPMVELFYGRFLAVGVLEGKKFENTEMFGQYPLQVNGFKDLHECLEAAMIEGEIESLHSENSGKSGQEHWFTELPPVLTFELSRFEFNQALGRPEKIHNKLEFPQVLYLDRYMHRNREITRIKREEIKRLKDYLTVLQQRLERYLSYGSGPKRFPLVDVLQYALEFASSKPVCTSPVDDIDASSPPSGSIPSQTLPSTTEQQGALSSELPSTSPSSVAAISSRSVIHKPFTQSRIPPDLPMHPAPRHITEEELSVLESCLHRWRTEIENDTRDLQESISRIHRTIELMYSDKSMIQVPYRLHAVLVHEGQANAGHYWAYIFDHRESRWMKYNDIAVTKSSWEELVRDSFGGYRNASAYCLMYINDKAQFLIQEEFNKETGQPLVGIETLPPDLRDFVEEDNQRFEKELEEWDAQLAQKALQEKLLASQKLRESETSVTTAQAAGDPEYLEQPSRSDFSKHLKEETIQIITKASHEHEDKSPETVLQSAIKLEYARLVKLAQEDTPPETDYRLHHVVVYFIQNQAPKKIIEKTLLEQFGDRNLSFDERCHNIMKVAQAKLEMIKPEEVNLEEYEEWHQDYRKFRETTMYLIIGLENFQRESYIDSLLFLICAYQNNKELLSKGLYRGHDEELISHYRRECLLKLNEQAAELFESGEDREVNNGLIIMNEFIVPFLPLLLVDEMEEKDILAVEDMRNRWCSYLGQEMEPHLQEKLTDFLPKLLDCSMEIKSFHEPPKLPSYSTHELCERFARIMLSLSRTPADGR
How it was run: as §1

USP28 = molecular target: T3, USP28 (UniProt Q96RU2)
T3 sequence (whole entry): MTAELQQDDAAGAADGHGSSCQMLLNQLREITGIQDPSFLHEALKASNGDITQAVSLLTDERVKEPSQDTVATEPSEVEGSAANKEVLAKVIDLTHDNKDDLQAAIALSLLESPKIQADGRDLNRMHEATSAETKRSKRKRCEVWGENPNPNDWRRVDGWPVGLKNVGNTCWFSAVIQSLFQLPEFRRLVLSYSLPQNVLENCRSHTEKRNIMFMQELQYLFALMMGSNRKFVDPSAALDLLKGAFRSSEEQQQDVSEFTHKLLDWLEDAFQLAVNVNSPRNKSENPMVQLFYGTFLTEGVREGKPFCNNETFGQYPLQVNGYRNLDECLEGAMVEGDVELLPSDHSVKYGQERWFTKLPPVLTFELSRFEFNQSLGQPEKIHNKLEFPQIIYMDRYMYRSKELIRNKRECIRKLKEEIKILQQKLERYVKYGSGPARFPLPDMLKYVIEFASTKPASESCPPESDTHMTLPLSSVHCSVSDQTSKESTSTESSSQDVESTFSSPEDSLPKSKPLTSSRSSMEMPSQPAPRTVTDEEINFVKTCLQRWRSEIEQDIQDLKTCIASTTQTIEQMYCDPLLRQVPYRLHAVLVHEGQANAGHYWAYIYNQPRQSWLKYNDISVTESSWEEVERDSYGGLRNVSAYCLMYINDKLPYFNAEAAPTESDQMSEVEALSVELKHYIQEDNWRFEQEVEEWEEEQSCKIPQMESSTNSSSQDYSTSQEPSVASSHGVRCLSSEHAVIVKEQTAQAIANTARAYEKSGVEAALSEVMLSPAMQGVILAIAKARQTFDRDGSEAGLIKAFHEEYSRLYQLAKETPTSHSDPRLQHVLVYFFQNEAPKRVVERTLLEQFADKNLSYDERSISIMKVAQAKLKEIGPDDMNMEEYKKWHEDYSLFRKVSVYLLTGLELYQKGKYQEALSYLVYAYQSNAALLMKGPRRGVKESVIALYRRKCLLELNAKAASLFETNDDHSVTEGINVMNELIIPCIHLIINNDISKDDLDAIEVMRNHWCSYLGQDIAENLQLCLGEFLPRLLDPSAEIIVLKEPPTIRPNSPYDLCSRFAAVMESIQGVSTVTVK
How it was run: as §1

Measured: log2 ratio of Biotin-Ahx-Ub-VS probe labelling

Chain of USP16 (Q9Y5T5 whole entry, looked up, the tested form may be a part): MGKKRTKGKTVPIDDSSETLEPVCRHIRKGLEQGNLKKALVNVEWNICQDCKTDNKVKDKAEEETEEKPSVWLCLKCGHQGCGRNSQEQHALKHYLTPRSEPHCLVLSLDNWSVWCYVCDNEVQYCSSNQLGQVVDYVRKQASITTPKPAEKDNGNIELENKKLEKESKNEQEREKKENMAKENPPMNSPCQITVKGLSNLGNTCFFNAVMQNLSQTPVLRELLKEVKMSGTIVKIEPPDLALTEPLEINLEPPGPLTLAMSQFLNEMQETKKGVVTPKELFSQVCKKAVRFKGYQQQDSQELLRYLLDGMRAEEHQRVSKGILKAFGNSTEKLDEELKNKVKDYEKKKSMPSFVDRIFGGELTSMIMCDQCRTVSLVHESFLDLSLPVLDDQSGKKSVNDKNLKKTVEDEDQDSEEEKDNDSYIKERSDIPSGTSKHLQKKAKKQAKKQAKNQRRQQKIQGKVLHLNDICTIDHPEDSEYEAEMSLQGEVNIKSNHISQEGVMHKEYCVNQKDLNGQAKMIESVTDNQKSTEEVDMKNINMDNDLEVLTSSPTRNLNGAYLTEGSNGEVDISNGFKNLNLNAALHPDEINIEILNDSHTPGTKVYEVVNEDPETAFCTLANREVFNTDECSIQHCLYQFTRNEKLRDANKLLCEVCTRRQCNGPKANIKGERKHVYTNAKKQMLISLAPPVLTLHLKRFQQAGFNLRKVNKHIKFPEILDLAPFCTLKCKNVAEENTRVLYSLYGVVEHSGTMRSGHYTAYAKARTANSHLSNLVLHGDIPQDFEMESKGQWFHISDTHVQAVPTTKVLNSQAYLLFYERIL
Chain of USP24 (Q9UPU5 whole entry): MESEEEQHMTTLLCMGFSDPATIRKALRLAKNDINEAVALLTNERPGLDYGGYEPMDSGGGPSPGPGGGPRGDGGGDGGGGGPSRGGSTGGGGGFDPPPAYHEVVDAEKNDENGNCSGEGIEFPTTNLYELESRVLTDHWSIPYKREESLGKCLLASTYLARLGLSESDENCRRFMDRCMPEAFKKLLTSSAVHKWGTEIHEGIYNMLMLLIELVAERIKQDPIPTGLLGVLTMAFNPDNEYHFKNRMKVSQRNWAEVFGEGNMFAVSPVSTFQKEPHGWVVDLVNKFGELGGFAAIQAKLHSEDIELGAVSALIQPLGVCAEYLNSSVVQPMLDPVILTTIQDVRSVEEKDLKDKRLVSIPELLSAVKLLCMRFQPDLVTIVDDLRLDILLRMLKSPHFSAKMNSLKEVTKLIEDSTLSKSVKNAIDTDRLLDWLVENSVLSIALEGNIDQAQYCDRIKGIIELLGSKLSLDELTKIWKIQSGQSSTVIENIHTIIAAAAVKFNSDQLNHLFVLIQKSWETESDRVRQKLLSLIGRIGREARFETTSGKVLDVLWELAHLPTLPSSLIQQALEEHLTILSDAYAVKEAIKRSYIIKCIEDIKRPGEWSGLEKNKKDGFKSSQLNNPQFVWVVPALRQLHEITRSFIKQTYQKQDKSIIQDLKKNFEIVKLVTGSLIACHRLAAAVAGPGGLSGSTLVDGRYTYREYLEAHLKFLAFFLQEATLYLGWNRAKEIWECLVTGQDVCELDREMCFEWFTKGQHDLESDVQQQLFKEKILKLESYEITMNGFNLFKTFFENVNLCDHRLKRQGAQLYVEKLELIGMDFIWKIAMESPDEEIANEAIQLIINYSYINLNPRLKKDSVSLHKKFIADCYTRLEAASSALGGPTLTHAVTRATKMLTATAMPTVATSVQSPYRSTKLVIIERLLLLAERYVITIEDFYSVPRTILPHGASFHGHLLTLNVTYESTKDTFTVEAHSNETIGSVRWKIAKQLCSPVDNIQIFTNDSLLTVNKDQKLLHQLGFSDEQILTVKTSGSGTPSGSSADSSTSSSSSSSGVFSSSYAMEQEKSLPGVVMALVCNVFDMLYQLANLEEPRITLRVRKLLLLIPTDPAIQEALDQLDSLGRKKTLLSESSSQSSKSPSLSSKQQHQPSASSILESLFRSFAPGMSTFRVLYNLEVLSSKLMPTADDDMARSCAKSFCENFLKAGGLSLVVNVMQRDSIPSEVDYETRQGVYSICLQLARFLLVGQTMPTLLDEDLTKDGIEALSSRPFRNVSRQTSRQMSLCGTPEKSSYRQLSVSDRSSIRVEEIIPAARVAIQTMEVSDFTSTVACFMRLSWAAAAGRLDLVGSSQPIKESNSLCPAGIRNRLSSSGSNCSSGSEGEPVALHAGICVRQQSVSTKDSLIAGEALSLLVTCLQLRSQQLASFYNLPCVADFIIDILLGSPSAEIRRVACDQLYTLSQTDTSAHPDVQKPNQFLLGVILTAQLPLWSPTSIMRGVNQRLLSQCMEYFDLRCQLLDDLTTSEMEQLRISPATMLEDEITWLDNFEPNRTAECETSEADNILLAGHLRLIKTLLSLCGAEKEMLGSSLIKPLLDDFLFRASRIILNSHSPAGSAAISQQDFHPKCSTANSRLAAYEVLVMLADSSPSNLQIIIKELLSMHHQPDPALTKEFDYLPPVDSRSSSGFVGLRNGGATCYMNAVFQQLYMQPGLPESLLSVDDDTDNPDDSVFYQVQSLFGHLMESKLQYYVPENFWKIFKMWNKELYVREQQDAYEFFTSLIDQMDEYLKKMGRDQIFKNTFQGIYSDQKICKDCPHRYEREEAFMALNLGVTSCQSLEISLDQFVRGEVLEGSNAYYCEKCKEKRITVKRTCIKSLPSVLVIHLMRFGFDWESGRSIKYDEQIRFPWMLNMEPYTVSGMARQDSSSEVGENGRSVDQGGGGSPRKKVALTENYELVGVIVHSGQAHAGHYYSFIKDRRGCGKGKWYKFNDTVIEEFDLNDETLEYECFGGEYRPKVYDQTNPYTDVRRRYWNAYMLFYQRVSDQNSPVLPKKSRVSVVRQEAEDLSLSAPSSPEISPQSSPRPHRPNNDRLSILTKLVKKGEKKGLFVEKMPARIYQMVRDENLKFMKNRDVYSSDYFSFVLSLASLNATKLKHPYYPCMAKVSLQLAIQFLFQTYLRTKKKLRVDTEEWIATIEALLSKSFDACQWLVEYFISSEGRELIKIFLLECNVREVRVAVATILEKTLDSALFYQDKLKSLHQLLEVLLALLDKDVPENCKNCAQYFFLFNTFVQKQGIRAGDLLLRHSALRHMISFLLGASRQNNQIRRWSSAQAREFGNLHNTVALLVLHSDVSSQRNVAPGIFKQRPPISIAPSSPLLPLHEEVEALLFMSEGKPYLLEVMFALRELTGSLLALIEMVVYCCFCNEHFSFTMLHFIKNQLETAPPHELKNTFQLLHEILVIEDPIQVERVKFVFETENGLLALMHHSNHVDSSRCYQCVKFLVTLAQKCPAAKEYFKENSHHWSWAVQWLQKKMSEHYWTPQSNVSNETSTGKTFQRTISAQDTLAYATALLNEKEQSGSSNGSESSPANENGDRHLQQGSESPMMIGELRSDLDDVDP

O=C(CCl)Nc1ccc(F)cc1Cl
inactive: USP16 -0.265 | USP19 -0.2 | USP24 -0.832 | USP25 -0.414 | USP28 -0.873

— the supplement of paper PMC11732987, “Enantioselective OTUD7B fragment discovery through chemoproteomics screening and high-throughput optimisation” (Communications Chemistry, 2025)
